Data published in PubChem BioAssay (Tox21).
Activity calls are given as the source filed them. The call rests on the fitted dose curve; in most records, active means well fitted curve in the direction sought with a large enough effect in the repeat runs; inconclusive means weak or mixed curves; inactive means flat fitted curve, though single readings scatter.
On the % scale 0 is the no-effect control and ±100 the full control effect.

Test: qHTS assay to test for compound auto fluorescence at 460 nm (blue) in HepG2 cells (AID 720687)
Conditions: autofluorescence 405/460 nm, 1 h; series mostly up to 91.3 µM; fluorescence, % of fluorescent control: at the top concentration
Description: U.S. Tox21 Program National Center for Advancing Translational Sciences [NCATS] NIH Chemical Genomics Center [NCGC] U.S. Environmental Protection Agency [EPA] National Institutes of Environmental Health Sciences [NIEHS] National Toxicology Program [NTP] U.S. Food and Drug Administration [FDA] Tox21 Assay Overview: Compound auto fluorescence often interferes with screening of the compound library against various biological targets and signaling pathways. Some of these compounds may have fluorophoric properties. Such properties may interfere with the assay outputs resulting in false positives and/or negatives. To decrease such complications and ensure the compound activities are relevant in terms of biological response, the Tox21 10K compound library was screened for auto fluorescence. From the fluorophores used as reporter signals in our screening assays, the auto fluorescence equivalencies of compounds against three fluorophores have been evaluated: Triamterene, Fluorescein and Rose Bengal sodium for blue, green and red fluorescence, respectively. The fluorescence intensities were measured using Excitation/Emission wavelengths at 405/460nm, 485/535nm and 540/590nm for blue, green and red labels, respectively. This assay includes the blue fluorescence data.
Tox21 Assay Protocol Summary: 2,000 HepG2 cells in 5 uL of culture medium (MEM containing 10% FBS) per well were dispensed into black wall/clear bottom 1536-well plates using a Multidrop Combi Dispenser (ThermoFisher Scientific, Waltham, MA). The assay plates were incubated overnight at 37 C to allow cell attachment to the well bottom, followed by the transfer of 23 nL compound or DMSO vehicle by a pintool work station (Kalypsys , San Diego, CA). After the assay plates were incubated for 1 hr at 37 C and 5% CO2, fluorescence intensities in the assay plates were measured by an Envision (PerkinElmer, Shelton, CT) plate reader using three labels for measuring blue, green and red fluorescence at […] 460, 535 and 590 nm respectively.
With `C=Cc1ccc(C)cc1` the outcome was “inactive”. For `N#Cc1ccccc1`, the outcome was “inactive”. In the case of `COc1cc(OC)c(C(=O)CCCN2CCCC2)c(OC)c1`, the outcome is reported as “inactive”. With `CCCOC(=O)c1ccccc1` the outcome was “inactive”. With `CCO[Si](CCCN)(OCC)OCC` the outcome was “inactive”. In the case of `C=CCCCCCCCCC(=O)O`, the outcome is reported as “inactive”. In the case of `CC1(C)CC(N)CC(C)(CN)C1` (stereo not given), the outcome is reported as “inactive”. For `Cc1ccc(S(=O)(=O)N=C=O)cc1`, the outcome was “inactive”. For `CC1(C)S[C@@H]2[C@H](NC(=O)COc3ccccc3)C(=O)N2[C@H]1C(=O)O`, the outcome was “inactive”. In the case of `O=C(O)c1ccccc1C(=O)O`, the outcome is reported as “inactive”. With `CC(=O)Oc1ccc(C)cc1` the outcome was “inactive”. For `CCCCC(C=O)CC` (stereo not given), the outcome was “inactive”. For `O=C(O)CCCCCCCCC(=O)O`, the outcome was “inactive”. In the case of `NCCCCCCN`, the outcome is reported as “inactive”. For `COC(=O)c1cccnc1`, the outcome was “inactive”. With `CCCCCCCO` the outcome was “inactive”. In the case of `CNC(=O)Oc1ccc2c(c1)[C@]1(C)CCN(C)[C@@H]1N2C`, the outcome is reported as “inactive”. For `CN/C(=C\[N+](=O)[O-])NCCSCc1csc(CN(C)C)n1`, the outcome was “inactive”. With `O=[N+]([O-])c1ccc2nc[nH]c2c1` the outcome was “inactive”. With `C[Si]1(C)O[Si](C)(C)O[Si](C)(C)O[Si](C)(C)O1` the outcome was “inactive”. With `CCCCOC(=O)c1ccc(N)cc1` the outcome was “inactive”. In the case of `COc1ccc(C)cc1N`, the outcome is reported as “inactive”. With `C=C(C)C(=O)OCC(C)C` the outcome was “inactive”. With `CC(CCO)CC(C)(C)C` (stereo not given) the outcome was “inactive”. With `O=C(O)Cn1c(=O)n(Cc2ccc(Br)cc2F)c(=O)c2ccc(Cl)cc21` the “fluorescence, % of fluorescent control” value was -0.121% (inactive). In the case of `CN(C)c1ccc(Cc2ccc(N(C)C)cc2)cc1`, the outcome is reported as “inactive”. For `COc1ccc([N+](=O)[O-])cc1N`, the outcome was “inactive”. With `CCCCCCCCCCCCCCCC(=O)OC(C)C` the outcome was “inactive”. In the case of `COCCOC(=O)c1ccccc1C(=O)OCCOC`, the outcome is reported as “inactive”. For `CCO[Si](CCC#N)(OCC)OCC`, the outcome was “inactive”. In the case of `CSc1ccc(Cl)cc1`, the outcome is reported as “inactive”. For `O=c1[nH]cnc2[nH]ncc12`, the outcome was “inactive”. With `O=C1c2ccccc2CCc2ccccc21` the “fluorescence, % of fluorescent control” value was -0.0936% [at 95.7 µM] (inactive). For `CC(C)(C)c1cc(Cc2cc(C(C)(C)C)c(O)c(C(C)(C)C)c2)cc(C(C)(C)C)c1O`, the outcome was “inactive”. In the case of `CCc1ccccc1CC`, the outcome is reported as “inactive”. For `O=C(O)c1ccc(C(=O)O)c(C(=O)O)c1`, the outcome was “inactive”. With `CC(=O)OCCOC(C)=O` the outcome was “inactive”. With `CC(C)=CCl` the outcome was “inactive”. In the case of `COC(=O)CCCC(=O)OC`, the outcome is reported as “inactive”. For `O=C(O)c1cc2ccccc2cc1O`, the outcome was “inactive”.
